# Records with an inconclusive call do not appear. Activity calls are given as the source filed them.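 How the source made its calls, unless noted: active means normalized viability below 100% at a tested concentration; inactive means the rest.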
# How the values were obtained:
# [1] = growth inhibition of DIPG glioma cells, dose response, cell-based, SU-DIPG-IV, MIPE4.0, CellTiter-Glo, qHTS (AID 1347063; cut-off not given, nearly all actives have AC50 up to about 30 µM;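 further: compound exposure lasted 48 hours before the viability readout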); settings: SU-DIPG-IV viability, CellTiter-Glo ATP luminescence
# [2] = JHH-DIPG-1 glioma cell viability, MIPE5.0 library, CellTiter-Glo luminescence, qHTS (AID 1347067; cut-off not given, nearly all actives have AC50 up to about 26 µM;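 further: cells exposed to compound for 48 hours before readout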); settings: JHH-DIPG-1 glioma viability, CellTiter-Glo ATP luminescence
# [3] = SU-DIPG-XXV glioma cell viability, MIPE5.0 library, qHTS (AID 1347068; cut-off not given, nearly all actives have IC50 up to about 30 µM)
# [4] = sensitizers of A549 cells to miR-34 induction, primary screen, imaging, A549 dox-inducible miR-34, nuclei and caspase counts (AID 1347080;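 active means compounds whose cell count with miR-34 switched on is under 0.7 times the count with it off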); settings: A549 miR-34 inducible, Hoechst nuclei count, 48 h
# [5] = survival rescue of mitochondrial mutant cells in low glucose, primary screen, MELAS cybrids, Rieske KO mouse fibroblasts, CellTiter-Glo (AID 1508586;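 active means mean z-score across replicates of 1.96 or higher in either the MELAS or the Rieske mutant cell line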;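 further: z relative to plate mean and SD of compound and empty wells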)
# [6] = ovarian cancer cell viability with rucaparib, profiling panel, oncology-focused library, rucaparib conditional (AID 1508598); settings: patient-derived ovarian cancer cells, CellTiter-Glo viability, 144 h, stronger effect = lower value
# [7] = growth inhibition of DIPG glioma cells, dose response, cell-based, SU-DIPG-XIII, MIPE5.0, CellTiter-Glo, qHTS (AID 1347064; cut-off not given, nearly all actives have AC50 up to about 23 µM;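 on AC50: cells exposed to compound for 48 hours before the viability read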); settings: SU-DIPG-XIII viability, CellTiter-Glo ATP luminescence
# [8] = viability loss in pontine glioma line – cell-based, SU-DIPG-XXV, MIPE5.0, CellTiter-Glo, qHTS, dose response (AID 1347065; cut-off not given, nearly all actives have AC50 up to about 26 µM;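 further: cells exposed to compound for 48 hours before ATP readout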); settings: CellTiter-Glo ATP luminescence
# [9] = stronger effect = lower value, cell number ratio, induced over uninduced
# [10] = measured here: relative caspase fold change +Dox/-Dox
# [11] = measured here: total cells with miR-34 induction, stronger effect = lower value
# [12] = measured here: total cells without miR-34 induction
# [13] = MELAS cybrid survival, CellTiter-Glo 48 h, stronger effect = higher value
# [14] = Rieske KO mouse fibroblast survival, CellTiter-Glo 72 h
# [15] = at 0.000305 µM, OCI-C5x cells, with rucaparib 10 µM, 100% = cells with rucaparib alone
# [16] = at 0.000305 µM, OCI-C5x cells, without rucaparib
# [17] = at 0.000305 µM, OCI-P5x cells, with rucaparib 20 µM, 100% = cells with rucaparib alone
# [18] = at 0.000305 µM, OCI-P5x cells, without rucaparib
# [19] = at 0.00122 µM, OCI-C5x cells, with rucaparib 10 µM, 100% = cells with rucaparib alone
# [20] = at 0.00122 µM, OCI-C5x cells, without rucaparib
# [21] = at 0.00122 µM, OCI-P5x cells, with rucaparib 20 µM, 100% = cells with rucaparib alone
# [22] = at 0.00122 µM, OCI-P5x cells, without rucaparib
# [23] = at 0.00488 µM, OCI-C5x cells, with rucaparib 10 µM, 100% = cells with rucaparib alone
# [24] = at 0.00488 µM, OCI-C5x cells, without rucaparib
# [25] = at 0.00488 µM, OCI-P5x cells, with rucaparib 20 µM, 100% = cells with rucaparib alone
# [26] = at 0.00488 µM, OCI-P5x cells, without rucaparib
# [27] = at 0.0195 µM, OCI-C5x cells, with rucaparib 10 µM, 100% = cells with rucaparib alone
# [28] = at 0.0195 µM, OCI-C5x cells, without rucaparib
# [29] = at 0.0195 µM, OCI-P5x cells, with rucaparib 20 µM, 100% = cells with rucaparib alone
# [30] = at 0.0195 µM, OCI-P5x cells, without rucaparib
# [31] = at 0.0781 µM, OCI-C5x cells, with rucaparib 10 µM, 100% = cells with rucaparib alone
# [32] = at 0.0781 µM, OCI-C5x cells, without rucaparib
# [33] = at 0.0781 µM, OCI-P5x cells, with rucaparib 20 µM, 100% = cells with rucaparib alone
# [34] = at 0.0781 µM, OCI-P5x cells, without rucaparib
# [35] = at 0.313 µM, OCI-C5x cells, with rucaparib 10 µM, 100% = cells with rucaparib alone
# [36] = at 0.313 µM, OCI-C5x cells, without rucaparib
# [37] = at 0.313 µM, OCI-P5x cells, with rucaparib 20 µM, 100% = cells with rucaparib alone
# [38] = at 0.313 µM, OCI-P5x cells, without rucaparib
# [39] = at 1.25 µM, OCI-C5x cells, with rucaparib 10 µM, 100% = cells with rucaparib alone
# [40] = at 1.25 µM, OCI-C5x cells, without rucaparib
# [41] = at 1.25 µM, OCI-P5x cells, with rucaparib 20 µM, 100% = cells with rucaparib alone
# [42] = at 1.25 µM, OCI-P5x cells, without rucaparib
# [43] = at 5 µM, OCI-C5x cells, with rucaparib 10 µM, 100% = cells with rucaparib alone
# [44] = at 5 µM, OCI-C5x cells, without rucaparib
# [45] = at 5 µM, OCI-P5x cells, with rucaparib 20 µM, 100% = cells with rucaparib alone
# [46] = at 5 µM, OCI-P5x cells, without rucaparib
smiles,measurement,setting,value
O=S(=O)(CC1CS1)c1ccc(Oc2ccccc2)cc1 (configuration not stated),AC50,[1],20.9 µM (active)
same,AC50,[2],23.5 µM (active)
same,outcome,[3],inactive
same,fold change,[4]; [9],0.961 (inactive)
same,fold change,[4]; [10],0.577
same,cell count,[4]; [11],8270
same,cell count,[4]; [12],8600
same,z-score,[5]; [13],-0.354 (inactive)
same,z-score,[5]; [14],-1.56
same,viability,[6]; [15],114% (inactive)
same,viability,[6]; [16],110% (inactive)
same,viability,[6]; [17],95.3% (active)
same,viability,[6]; [18],95.4% (active)
same,viability,[6]; [19],112% (inactive)
same,viability,[6]; [20],111% (inactive)
same,viability,[6]; [21],98.5% (active)
same,viability,[6]; [22],92.4% (active)
same,viability,[6]; [23],121% (inactive)
same,viability,[6]; [24],102% (inactive)
same,viability,[6]; [25],89.9% (active)
same,viability,[6]; [26],97.6% (active)
same,viability,[6]; [27],122% (inactive)
same,viability,[6]; [28],112% (inactive)
same,viability,[6]; [29],91% (active)
same,viability,[6]; [30],94.3% (active)
same,viability,[6]; [31],121% (inactive)
same,viability,[6]; [32],102% (inactive)
same,viability,[6]; [33],85.3% (active)
same,viability,[6]; [34],91.2% (active)
same,viability,[6]; [35],120% (inactive)
same,viability,[6]; [36],101% (inactive)
same,viability,[6]; [37],84.7% (active)
same,viability,[6]; [38],93.5% (active)
same,viability,[6]; [39],117% (inactive)
same,viability,[6]; [40],111% (inactive)
same,viability,[6]; [41],79% (active)
same,viability,[6]; [42],82.1% (active)
same,viability,[6]; [43],108% (inactive)
same,viability,[6]; [44],110% (inactive)
same,viability,[6]; [45],80.3% (active)
same,viability,[6]; [46],81.4% (active)
CCCCCCCC/C=C\CCCCCCCC(=O)OC[C@@H](COP(O)(O)=S)OC,fold change,[4]; [9],1.15 (inactive)
same,fold change,[4]; [10],0.718
same,cell count,[4]; [11],6260
same,cell count,[4]; [12],5460
CNCCCCCCN(C)N(O)N=O,fold change,[4]; [9],0.998 (inactive)
same,fold change,[4]; [10],0.973
same,cell count,[4]; [11],6040
same,cell count,[4]; [12],6050
C[C@@H](C1CC[C@@]2(O)C3=CC(=O)[C@@H]4C[C@@H](O)[C@@H](O)C[C@]4(C)[C@H]3CC[C@]12C)[C@H](O)CCC(C)(C)O (some centres not stated),outcome,[7],inactive
same,outcome,[8],inactive
same,outcome,[2],inactive
Cc1sc2c(c1C)C(c1ccc(Cl)cc1)=NC(CC(N)=O)c1nnc(C)n1-2 (configuration not stated),outcome,[2],inactive
same,outcome,[3],inactive
same,fold change,[4]; [9],0.978 (inactive)
same,fold change,[4]; [10],0.427
same,cell count,[4]; [11],5420
same,cell count,[4]; [12],5540
same,z-score,[5]; [13],0.425 (inactive)
same,z-score,[5]; [14],-3.88
O=NN(O)N1CCC[C@H]1C(=O)O,fold change,[4]; [9],0.944 (inactive)
same,fold change,[4]; [10],1.07
same,cell count,[4]; [11],5740
same,cell count,[4]; [12],6080
c1cc2ccc(N3CCNCC3)cc2cn1,fold change,[4]; [9],0.985 (inactive)
same,fold change,[4]; [10],0.763
same,cell count,[4]; [11],5520
same,cell count,[4]; [12],5610
C[C@@H]1CC([C@H](O)CC2CC(=O)NC(=O)C2)C(=O)[C@@H](C)C1 (some centres not stated),fold change,[4]; stronger effect = lower value,1.01 (inactive)
same,fold change,[4]; [10],1.96
same,cell count,[4]; [11],1800
same,cell count,[4]; [12],1780
CCCCC/C=C\C/C=C\C/C=C\C/C=C\CCCC(=O)OCCN,fold change,[4]; [9],0.993 (inactive)
same,fold change,[4]; [10],0.893
same,cell count,[4]; [11],5780
same,cell count,[4]; [12],5820
C[C@H](CCC(=O)O)C[C@H](C)C[C@H](C)C(=O)/C=C(\O)[C@H](C)C[C@H](C)C/C=C/[C@@H](C)[C@@H](O)[C@@H](C)[C@@H](O)C[C@@H]1CC[C@@](C)([C@H]2CC[C@@](C)([C@@H](C)O)O2)O1,fold change,[4]; [9],0.679 (active)
same,fold change,[4]; [10],0.922
same,cell count,[4]; [11],621
same,cell count,[4]; [12],914
CCCCCCC(C)(C)c1cc(O)c2c(c1)OC(C)(C)C1CC=C(CO)C[C@H]21 (some centres not stated),AC50,[7],9.34 µM (active)
same,AC50,[8],7.42 µM (active)
same,AC50,[2],7.42 µM (active)
Cc1sc2c(c1C)C(c1ccc(Cl)cc1)=N[C@@H](CC(N)=O)c1nnc(C)n1-2,outcome,[2],inactive
same,outcome,[3],inactive
same,viability,[6]; [15],106% (inactive)
same,viability,[6]; [16],111% (inactive)
same,viability,[6]; [17],89.8% (active)
same,viability,[6]; [18],93.2% (active)
same,viability,[6]; [19],111% (inactive)
same,viability,[6]; [20],124% (inactive)
same,viability,[6]; [21],100% (inactive)
same,viability,[6]; [22],96.7% (active)
same,viability,[6]; [23],99.7% (active)
same,viability,[6]; [24],94.7% (active)
same,viability,[6]; [25],97.5% (active)
same,viability,[6]; [26],97.3% (active)
same,viability,[6]; [27],64.4% (active)
same,viability,[6]; [28],66.5% (active)
same,viability,[6]; [29],82.4% (active)
same,viability,[6]; [30],90% (active)
same,viability,[6]; [31],38.4% (active)
same,viability,[6]; [32],48.1% (active)
same,viability,[6]; [33],54.9% (active)
same,viability,[6]; [34],77.6% (active)
same,viability,[6]; [35],20.3% (active)
same,viability,[6]; [36],29.5% (active)
same,viability,[6]; [37],31.5% (active)
same,viability,[6]; [38],66.2% (active)
same,viability,[6]; [39],16.4% (active)
same,viability,[6]; [40],26.3% (active)
same,viability,[6]; [41],24% (active)
same,viability,[6]; [42],64.7% (active)
same,viability,[6]; [43],14.7% (active)
same,viability,[6]; [44],20.8% (active)
same,viability,[6]; [45],19% (active)
same,viability,[6]; [46],56.3% (active)
